{"source": "PubChem BioAssay AID651899", "about": "(Broad Institute, 2012)", "note": "Potency and affinity values are given separately. Calls of active or inactive are those of the source. The rule behind the calls is not given here."}
{"assay": "HEK293 cell viability loss – plate reader, cherry-pick, cytotoxicity control, dose response (AID 651899);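 note: cells exposed to compound for 48 hours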", "conditions": "series mostly up to 26 µM; activity change, negative = cytotoxicity: at the top concentration"}
{"smiles": "Nn1c(SCc2nc3ccccc3[nH]2)nnc1-c1cccnc1", "activity change, negative = cytotoxicity": "-16.1% (inactive)"}
{"smiles": "CC(=O)CSc1nnc(CSc2ncccn2)n1C1CCCCC1", "activity change, negative = cytotoxicity": "10.1% (inactive)"}
{"smiles": "O=C(c1ccc(Br)s1)N1CCN(Cc2ccc3c(c2)OCO3)CC1", "activity change, negative = cytotoxicity": "-14.7% (inactive)"}
{"smiles": "O=C(Nc1cccnc1)c1ccc(N2CCCC2)c([N+](=O)[O-])c1", "activity change, negative = cytotoxicity": "23.8% [at 12 µM] (inactive)"}
{"smiles": "CC(=O)c1ccc(C(=O)N2CCCC(Nc3ccc(C(C)C)cc3)C2)s1", "note": "(stereo not given)", "activity change, negative = cytotoxicity": "8.11% (inactive)"}
{"smiles": "COc1ccc(NC(=O)c2ccc(-n3cncn3)c([N+](=O)[O-])c2)cc1OC", "activity change, negative = cytotoxicity": "12.8% (inactive)"}
{"smiles": "COCCNC(=O)C[C@H]1CC[C@@H]2[C@@H](COc3ccc(NC(=O)Nc4cccc(F)c4)cc3C(=O)N2C)O1", "activity change, negative = cytotoxicity": "3.73% [at 23.5 µM] (inactive)"}
{"smiles": "O=C(Nc1cccnc1)c1ccc(N2CCOCC2)c([N+](=O)[O-])c1", "activity change, negative = cytotoxicity": "25.2% (inactive)"}
{"smiles": "CN1c2ccc(-c3cccc(F)c3)cc2[C@H]2[C@H](CCN2C(=O)c2ccncc2)[C@@H]1CO", "activity change, negative = cytotoxicity": "14.4% (inactive)"}
{"smiles": "Cn1nnc2cc(C(=O)Nc3cccnc3)ccc21", "activity change, negative = cytotoxicity": "-8.5% (inactive)"}
{"smiles": "C[C@@H]1CN([C@@H](C)CO)C(=O)c2cc(C#Cc3cccnc3)cnc2O[C@H]1CN(C)S(C)(=O)=O", "activity change, negative = cytotoxicity": "39.9% (inactive)"}
{"smiles": "CCN(CC)CCNC(=O)c1cn(CC)c2ccc(S(=O)(=O)N3CCc4ccccc4C3)cc2c1=O", "activity change, negative = cytotoxicity": "-10.8% (inactive)"}
{"smiles": "CCN1[C@H](C(=O)NCc2ccccc2)[C@@H](CO)[C@@H]2Cn3c(ccc(-c4cccnc4)c3=O)[C@@H]21", "activity change, negative = cytotoxicity": "12.6% (inactive)"}
{"smiles": "COc1ccc([N+](=O)[O-])cc1C(=O)NC1CCN(Cc2ccccc2)CC1", "activity change, negative = cytotoxicity": "24% (inactive)"}
{"smiles": "CNC(=O)C[C@H]1CC[C@@H]2[C@H](COC[C@@H](O)CN2C(=O)Nc2ccc3c(c2)OCO3)O1", "activity change, negative = cytotoxicity": "2.39% (inactive)"}
